Results reported in article PMC4552634, “A New Set of Chemical Starting Points with Plasmodium falciparum Transmission-Blocking Potential for Antimalarial Drug Discovery” (PLoS ONE, 2015).
The campaign covered roughly 13,000 compounds. About 3,200 (25%) showed an effect of 50% or more. Some of the results follow.

What follows are compounds tested on P. falciparum stage V gametocytes. Conditions: 48 h, 5 µM; inhibitor.
Design: BacTiter-Glo ATP luminescence viability of purified stage V gametocytes in 384-well plates, per cent inhibition versus DMSO

Compared with Cc1cc(N(C)C)nc(Nc2ccc(NC(=O)c3ccc(Br)o3)cc2)n1 [TCMDC-124972], Cc1ccc(Nc2nccc(NCC(O)c3cccc(F)c3)n2)cc1 (stereo not drawn) [TCMDC-136572] is lower in “% Inhibition” value: -1.025% for the first, -5.913% for the second.

Going from CCCC(CNC(=O)c1cc2c(Cl)cc(Cl)cc2[nH]1)CNc1cc(=O)c2ccccc2[nH]1 (stereo not drawn) [TCMDC-140519] to CCOc1cc(C(=O)NCCN(CC)c2cccc(C)c2)ccc1-c1nc2ccc(Cl)cc2[nH]1 [TCMDC-140916], the “% Inhibition” value rises from -10.38% to -6.076%.

Compared with Cc1c(CC(=O)N(C)C2CCN(CCCCCNC(=O)/C=C/c3ccc(Cl)c(Cl)c3)CC2)sc2ccc(Cl)cc12 [TCMDC-139994], CC(=O)Nc1ccc(CN2CCC(N(C)c3cc(NC(=O)c4ccc(F)cc4)ccn3)CC2)cc1 [TCMDC-134983] is lower in “% Inhibition” value: -4.891% for the first, -11.33% for the second.

First: COc1ccc(CCn2c(=N)c(C(=O)NCc3ccccc3)cc3c(=O)n4ccccc4nc32)cc1 [TCMDC-124472]
Second: COc1ccc(CCN(C)CCOc2ccc(NC(=O)c3cccc4cc5ccccc5nc34)cc2)cc1OC [TCMDC-132112]
The “% Inhibition” value of the first is higher: 34.54% for the first, -28.68% for the second.

Going from CCOC(=O)N/N=C/[C@H](CCc1ccccc1)NC(=O)[C@H](CC(C)C)NC(=O)c1cc2cccc(OC)c2o1 [TCMDC-135928] to CCOC(=O)N(C)/N=C/[C@H](CCc1ccccc1)NC(=O)[C@H](CC(C)C)NC(=O)c1cc2cccc(OC)c2o1 [TCMDC-136018], the “% Inhibition” value rises from 10.67% to 75%.

Compared with CCC[C@@H](/C=N/N(C)C(=O)OC(C)(C)C)NC(=O)[C@H](CC(C)C)NC(=O)c1cc2cccc(OC)c2o1 [TCMDC-136059], O=C(NC(Cc1ccccc1)C(=O)O)c1cc(=O)c2ccccc2o1 (stereo not drawn) [TCMDC-131318] is higher in “% Inhibition” value: -6.333% for the first, 3.006% for the second.

Going from CCc1cc2c(N)nc(N)nc2nc1-c1ccccc1 [TCMDC-131931] to Nc1nc(N)c2cc3ccc(OCc4ccccc4)cc3nc2n1 [TCMDC-137967], the “% Inhibition” value rises from 14.27% to 109.1%.

First: Nc1nccc2ccc(-c3ccc(OCc4ccccc4)cc3)cc12 [TCMDC-133423]
Second: Nc1ncc(-c2ccccc2)cc1-c1cccc2ncccc12 [TCMDC-133415]
The “% Inhibition” value of the first is lower: 12.93% for the first, 19.97% for the second.

Going from COc1cc2cc(C(=O)Nc3ccccc3)c(N)nc2cc1OC [TCMDC-123992] to COc1ccc(Cc2nc(N=C(N)Nc3ccccc3)ccc2OC)cc1 [TCMDC-138959], the “% Inhibition” value rises from 12.69% to 88.7%.

Going from N/C(=N\c1cccc(Cc2ccc([N+](=O)[O-])cc2)n1)Nc1ccccc1 [TCMDC-138952] to Cc1ccccc1Cc1cccc(/N=C(\N)Nc2ccc(Cl)cc2)n1 [TCMDC-138942], the “% Inhibition” value falls from 90.6% to 89.67%.

First: O=C(Nc1cccc(OC2CCN(Cc3ccccc3)CC2)c1)c1ccc([N+](=O)[O-])cc1 [TCMDC-139543]
Second: O=C(Nc1cccc(-c2ccc(CN3CCC(O)CC3)cc2)c1)c1ccc(Cl)cc1 [TCMDC-132633]
The “% Inhibition” value of the first is higher: 0.689% for the first, -6.492% for the second.

Compared with Cc1ccccc1CN1CCCN(Cc2ccc(C(=O)Nc3ccc(Cl)cc3)cc2)CC1 [TCMDC-136402], Cc1ccc(NC(=O)c2ccc(CN3CCCN(Cc4cccc(C#N)c4)CC3)cc2)cc1F [TCMDC-136394] is lower in “% Inhibition” value: -5.846% for the first, -18.71% for the second.

First: CN(c1ccccc1)c1ccnc(/N=C(\N)Nc2ccc(Cl)cc2)n1 [TCMDC-138941]
Second: CC1(C)N=C(NC(=O)Nc2ccc([N+](=O)[O-])cc2)N=C(N)N1OCc1cccc2ccccc12 [TCMDC-131582]
The “% Inhibition” value of the first is higher: 49.31% for the first, 35.05% for the second.

First: NC(=O)c1cccc(Nc2nccc(Nc3ccc4[nH]c(-c5ccccc5)cc4c3)n2)c1 [TCMDC-138678]
Second: O=C(Cc1cccc(Cl)c1)Nc1cccc(-c2c[nH]c3nc(Nc4cccc(OCc5ccccc5)c4)ncc23)c1 [TCMDC-134680]
The “% Inhibition” value of the first is lower: -94.87% for the first, -43.48% for the second.

Going from COc1ccc(S(=O)(=O)NC2CCN(c3cc(C)nc(Nc4cccc(C#N)c4)n3)CC2)cc1 [TCMDC-134215] to COc1ccc(CNC2CCN(C)CC2)cc1-c1ccc(S(=O)(=O)NCc2ccccc2)cc1 [TCMDC-132244], the “% Inhibition” value rises from 11.7% to 110.3%.

Going from Cc1ccc(NC(=O)c2cnc(N3CCN(c4ccncc4)CC3)c(Cl)c2)cc1 [TCMDC-134603] to CN(Cc1cccc(O)c1)C1CCN(c2cc(NC(=O)c3cccc(F)c3)ccn2)CC1 [TCMDC-134962], the “% Inhibition” value falls from 7.543% to -30.72%.

Going from CNC(=O)c1[nH]c(-c2ccccc2)nc1NC(C)=O [TCMDC-131315] to CCCCC1=CC2C(=O)C(C(=O)OC)=CN=C2C=C1OCc1ccccc1 (stereo not drawn) [TCMDC-137492], the “% Inhibition” value rises from -0.1444% to 62.56%.

Going from CC(C)(CNC(=O)[C@@H]1CCCN(Cc2ccc(Cl)cc2)C1)c1nc(-c2ccc(Cl)c(O)c2)c(-c2ccncc2)[nH]1 [TCMDC-141139] to COCCN1CCC(C(=O)NCC(C)(C)c2nc(-c3ccc(Br)c(O)c3)c(-c3ccncc3)[nH]2)CC1 [TCMDC-140792], the “% Inhibition” value rises from 5.708% to 8.912%.

Going from Nc1nccc(-c2ccc3c(/C=C/c4ccccc4)cnc(N)c3c2)n1 [TCMDC-136382] to Nc1ncc(-c2ccccc2)cc1/C=C/c1cccnc1 [TCMDC-135534], the “% Inhibition” value rises from -22.89% to 59.51%.

First: COc1cc(NC(=O)N2CCOC(CCN3CCC4(CCc5ccccc54)CC3)(c3ccc(Cl)c(Cl)c3)C2)cc(OC)c1OC (stereo not drawn) [TCMDC-135346]
Second: CN1CCN(CCCN(Cc2csc(-c3ccc(CNCc4ccccc4)cc3)n2)C(=O)Nc2cc(Cl)cc(Cl)c2)CC1 [TCMDC-141795]
The “% Inhibition” value of the first is lower: -4.106% for the first, 32.67% for the second.

Compared with CCCc1cc(Cc2cnc(N)nc2N)cc(CCC)c1O [TCMDC-137695], COc1ccc2ncc(F)c(CCN3C4CCC3CC(NCc3ccc5c(c3)OCCO5)C4)c2n1 (stereo not drawn) [TCMDC-135638] is higher in “% Inhibition” value: -57.47% for the first, 37.56% for the second.

Compared with CCOc1ccccc1C1C(C(=O)C(C)(C)C)N2c3ccc(Br)cc3C=CC2C12C(=O)c1ccccc1C2=O (stereo not drawn) [TCMDC-125079], Cc1ccc(NC(=O)c2cn(-c3ccccc3)nc2-c2ccc(F)cc2)cc1[N+](=O)[O-] [TCMDC-125590] is lower in “% Inhibition” value: 103.1% for the first, -12.22% for the second.

Compared with COc1ccc(CNC2CCN(C)CC2)cc1-c1cccc(S(=O)(=O)NCc2ccccc2)c1 [TCMDC-132267], CN1CCN(CCCN(Cc2csc(-c3ccc(CNCc4ccccc4)cc3)n2)S(=O)(=O)c2ccccc2)CC1 [TCMDC-141600] is lower in “% Inhibition” value: 106.3% for the first, 63.87% for the second.

Compared with Clc1ccc(CNc2nc(NCCc3cnc[nH]3)nc(Nc3ccc4c(c3)OCO4)n2)cc1 [TCMDC-139740], CN1CCN(CCCN(Cc2csc(-c3ccc(CNCc4ccccc4)cc3)n2)C(=O)Nc2ccc3ccccc3c2)CC1 [TCMDC-141642] is higher in “% Inhibition” value: 19.01% for the first, 43.35% for the second.

First: O=C(COc1ccccc1Cl)N1CCc2cc3nccc(N4CCN5CCC[C@H]5C4)c3cc21 [TCMDC-140049]
Second: N#Cc1ccc2c(c1)CN(CCC1CCC(NC(=O)c3cc4ccccc4cc3N)CC1)CC2 (stereo not drawn) [TCMDC-139164]
The “% Inhibition” value of the first is lower: 15.14% for the first, 18.76% for the second.

First: Oc1ccc(Cl)cc1CN1CCCC(COC(c2ccc(F)cc2)c2ccc(F)cc2)C1 (stereo not drawn) [TCMDC-136034]
Second: Oc1c(CN2CCCC(C(F)(F)F)C2)cc(Cl)c2ccccc12 (stereo not drawn) [TCMDC-124857]
The “% Inhibition” value of the first is lower: 8.672% for the first, 96.48% for the second.

Compared with O=C(NCCN1CCC(NC(=O)c2ccc(-c3ccccn3)s2)CC1)c1cccc(C(F)(F)F)c1 [TCMDC-141952], O=C(NNC(=O)c1ccc(CCN2CCC(c3nc(COCC(F)(F)F)c(-c4ccc(F)cc4)o3)CC2)cc1)Nc1ccc(Oc2ccccc2)cc1 [TCMDC-131906] is lower in “% Inhibition” value: 4.93% for the first, -12.54% for the second.

First: O=C(c1ccc(Cl)cc1Cl)N1CCCC(C(F)(F)F)C1 (stereo not drawn) [TCMDC-123721]
Second: CC1CCCN(Cc2cc(Cl)cc(Cl)c2O)C1 (stereo not drawn) [TCMDC-125392]
The “% Inhibition” value of the first is higher: 22.72% for the first, 14.71% for the second.

Compared with Cc1nn(-c2ccccc2)nc1C(=O)N(Cc1ccc(-c2ccc(CNCCc3ccc(S(C)(=O)=O)cc3)cn2)cc1)C1CC1 [TCMDC-141523], Cc1cnc(CN(Cc2ccc(-c3ccc(CNCCc4ccc(S(C)(=O)=O)cc4)cn3)cc2)C(=O)c2nn(-c3ccccc3)nc2C)cn1 [TCMDC-141522] is lower in “% Inhibition” value: 39.99% for the first, -18.48% for the second.

First: Cc1cc(C(=O)N(Cc2ccc(-c3ccc(CNCCc4ccc(S(C)(=O)=O)cc4)cn3)cc2)C(C)CN(C)C)ccc1[N+](=O)[O-] (stereo not drawn) [TCMDC-141521]
Second: Cc1cnc(CN(Cc2ccc(-c3ccc(CNCCc4ccc(S(C)(=O)=O)cc4)cn3)cc2)C(=O)c2ccc([N+](=O)[O-])c(C)c2)cn1 [TCMDC-141520]
The “% Inhibition” value of the first is lower: 51.26% for the first, 64.44% for the second.

Going from C=CC[C@H](C[C@H](O)[C@H](Cc1ccccc1)NC(=O)c1nn(-c2ccccc2)nc1C)C(=O)NC1CCCCC1 [TCMDC-141422] to C[C@@H](COc1ccccc1)NCC(O)c1ccc([N+](=O)[O-])c(OCc2ccccc2)c1 (stereo partly drawn) [TCMDC-132032], the “% Inhibition” value rises from -47.48% to 7.287%.

Compared with CN1CCN(CCCN(Cc2csc(-c3ccc(CNCc4ccccc4)cc3)n2)S(=O)(=O)c2ccc(F)cc2)CC1 [TCMDC-141601], Cc1ccc(S(=O)(=O)N(CCCN2CCN(C)CC2)Cc2csc(-c3ccc(CNCc4ccccc4)cc3)n2)cc1 [TCMDC-141602] is lower in “% Inhibition” value: 76.11% for the first, 64.23% for the second.

Compared with CN1CCN(CCCN(Cc2csc(-c3ccc(CNCc4ccccc4)cc3)n2)S(=O)(=O)c2cccc3cccnc23)CC1 [TCMDC-141598], CN1CCN(CCCN(Cc2csc(-c3ccc(CNCc4ccccc4)cc3)n2)S(=O)(=O)c2ccccc2Cl)CC1 [TCMDC-141603] is higher in “% Inhibition” value: 96.08% for the first, 99.67% for the second.

Going from COc1ccc(S(=O)(=O)N(CCCN2CCN(C)CC2)Cc2csc(-c3ccc(CNCc4ccccc4)cc3)n2)cc1 [TCMDC-141599] to CCc1ccc(NC(=O)N(CCCN2CCN(C)CC2)Cc2csc(-c3ccc(CNCc4ccccc4)cc3)n2)cc1 [TCMDC-141641], the “% Inhibition” value falls from 65.47% to 9.107%.

In the case of CN1CCN(CCCN(Cc2csc(-c3ccc(CNCc4ccccc4)cc3)n2)C(=O)c2cc(F)cc(F)c2)CC1 [TCMDC-141812], the “% Inhibition” value was 50.04%.
